From PubChem BioAssay (Tox21)
“And” between values parts separate entries of the source, which are not always exact repeats. Equal values may be shown once. Inconclusive results are not listed. Entries that show only a call come without a potency. Some structures have more than one record in an assay (separate samples or runs), and their calls can disagree. The source made the active and inactive calls. Calls come from the whole dose curve; as a rule, active = well fitted cell-killing curve with a large enough effect in the repeat runs; inconclusive = weak or mixed curves, or effect the other way; inactive = no such curve, though single readings can be large or run the other way.

Assay: qHTS assay to identify small molecule agonists of the vitamin D receptor (VDR) signaling pathway - cell viability counter screen (AID 743224); note: nearly all actives have a fitted effect of over 50% in size
Conditions: VDR-bla HEK293T viability, CellTiter-Glo luminescence, 16 h; series mostly up to 62.6 µM; activity change, negative = cytotoxicity: at the top concentration
Source text: U.S. Tox21 Program National Center for Advancing Translational Sciences [NCATS] NIH Chemical Genomics Center [NCGC] U.S. Environmental Protection Agency [EPA] National Institutes of Environmental Health Sciences [NIEHS] National Toxicology Program [NTP] U.S. Food and Drug Administration [FDA] Tox21 Assay Overview: The vitamin D receptor (VDR), a member of nuclear hormone receptor superfamily, plays a critical role in calcium homeostasis and bone metabolism. It is also involved in cell differentiation and growth, and thrombogenicity. […] The cytotoxicity of the Tox21 compound library against the VDR-bla cell line was tested in parallel by measuring the cell viability using CellTiter-Glo assay (Promega, Madison, WI) in the same wells.
Tox21 Assay Protocol Summary: VDR-bla cells were dispensed at 2,000 cells/6 uL/well into black wall/clear-bottom 1536-well plates using a Multidrop Combi (Thermo Fisher Scientific, Waltham, MA) dispenser. After the assay plates were incubated at a 37C and 5% CO2 for 4 h, 23 nL of compounds dissolved in DMSO, positive controls or DMSO only was transferred to the assay plate by a Pintool station (Kalypsys, San Diego, CA). The plates were incubated at 37C and 5% CO2 for 16 h. After 1 uL of LiveBLAzerTM B/G FRET substrate was added using a Bioraptr Flying Reagent Dispenser (FRD) workstation (Beckman Coulter, Indianapolis, IN, USA), the plates were incubated at room temperature for 2 h, and fluorescence intensity was measured by an Envision plate reader (PerkinElmer, Shelton, CT). For cell viability readout that measures cytotoxicity, 3 ul/well of CellTiter-Glo reagent was added into the assay plates using a FRD. After 30 min incubation at room temperature, the luminescence intensity in the plates was measured using a ViewLux (PerkinElmer) plate reader.
Potency is the fitted concentration of half-maximal effect.

Row | SMILES | Potency | activity change, negative = cytotoxicity
1 | O=c1nc(O)n(Cl)c(=O)n1Cl | inactive | 
2 | Cc1cc(-c2ccc(N)c(C)c2)ccc1N | inactive | 
3 | CCCCn1cc[n+](C)c1C | inactive | 
4 | O=C(O)CC(O)(CC(=O)O)C(=O)O | inactive | 
5 | OCCOc1ccccc1 | inactive | 
6 | CCCCCCCCCCCCOS(=O)(=O)O | inactive | 
7 | Cc1cc(Cl)ccc1N | inactive | 
8 | Cc1cc(Cl)ccc1OCC(=O)O | inactive | 
9 | CCCCCCCCCCCC(=O)O |  | 0.178% (inactive)
10 | O=P1(N(CCCl)CCCl)NCCCO1 (stereo not given) | inactive | 
11 | O=C(O)C(Cl)Cl | inactive | 
12 | COCC(=O)N(c1c(C)cccc1C)C(C)C(=O)OC (stereo not given) | inactive | 
13 | CCCCn1cc[n+](C)c1 | inactive | 
14 | CC[N+]1(C)CCCC1 | inactive | 
15 | CC[N+](CC)(CC)CC | inactive | 
16 | CCCCCCCCCCCCCC[P+](CCCCCC)(CCCCCC)CCCCCC | 9.82 µM (active) and 5.54 µM (active) | 
17 | CC[n+]1ccccc1 | inactive | 
18 | C[C@]12CCC(=O)C=C1CC[C@@H]1[C@@H]2CC[C@]2(C)C(=O)CC[C@@H]12 | inactive | 
19 | CN(C)[C@@H]1C(=O)C(C(N)=O)=C(O)[C@@]2(O)C(=O)C3=C(O)c4c(O)cccc4[C@@](C)(O)[C@H]3[C@H](O)[C@@H]12 | inactive | 
20 | CC(Cl)(Cl)C(=O)O | inactive | 

Row | SMILES | Potency | activity change, negative = cytotoxicity
21 | O=c1[nH]c(=O)n(Cl)c(=O)n1Cl | inactive | 
22 | Nc1ccccc1 | inactive | 
23 | Oc1ccccc1-c1ccccc1 | inactive | 
24 | O=C(O)c1ccccc1O | inactive | 
25 | COP(=O)(OC)OC=C(Cl)Cl | inactive | 
26 | O=C(O)c1nc(Cl)ccc1Cl | inactive | 
27 | CCOP(=S)(OCC)Oc1ccc2c(C)c(Cl)c(=O)oc2c1 | inactive | 
28 | Nc1ccc(-c2ccc(N)cc2)cc1 | inactive | 
29 | C=CCOC(Cn1ccnc1)c1ccc(Cl)cc1Cl (stereo not given) | 54.9 µM (active) and inactive | 
30 | CCCC[n+]1ccc(C)cc1 | inactive and 43.4 µM (active) | 
31 | CC(=O)[O][Hg][c]1ccccc1 | 686 nM (active) and 871 nM (active) and 422 nM (active) | 
32 | O=C(O)CCl | inactive | 
33 | CCCC[n+]1cccc(C)c1 | inactive | 
34 | O=C(O)COc1ccc(Cl)cc1Cl | inactive | 
35 | CCCCCC[n+]1ccccc1 | 39.3 µM (active) and 49.3 µM (active) and inactive | 
36 | CCCC[N+]1(C)CCCC1 | inactive | 
37 | CCCCCCn1cc[n+](C)c1 |  | -25.7% [at 81.1 µM] (inactive)
38 | O=S(=O)(O)O | inactive | 
39 | COP(=O)(OC)C(O)C(Cl)(Cl)Cl (stereo not given) | inactive | 
40 | COc1ccccc1N | inactive | 
